The list is not random: actives were taken first. Their share in the collection is about 21%.
Pf growth 48h = inhibits P. falciparum growth in the first generation, 48 h; P. falciparum luciferase growth in erythrocytes, 48 h; Potency, µM (top dose mostly 28.7 µM), inactives show at the highest dose activity change, negative = inhibition, most hits filed as inhibitors; 310,000 tested, 5.9% active; further: potency means the concentration at half of the fitted maximal effect; on the % scale 0 is the no-effect control and ±100 the full control effect
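Luciferase-expressing parasites in RBCs, 2% Hct / 0.1% parasitemia final; RPMI 1640 + 0.5% Albumax; 37 C, 5% CO2, one generation; luminescence read-out, lower signal = inhibition.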
Shiga toxin inh = Shiga toxin inhibition; inhibition, % at 38.7 µM; 290,000 tested, 9.2% active; Vero cells, Shiga toxin protein synthesis inhibition reporter; AID 2315; in the data active means inhibition mostly above about 28%, no sharp cut-off; inactive means mostly below about 43%; further: 0% is about no effect
Pf growth 96h = inhibits malaria parasite growth, 96 h | 320,000 tested, 6.9% active | Potency, µM (highest dose often 28.7 µM), for the others: top-dose activity change, negative = inhibition, most hits filed as inhibitors | P. falciparum luciferase reporter growth, 96 h; further: potency means the concentration at half of the fitted maximal effect; on the % scale 0 is the no-effect control and ±100 the full control effect
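96 h incubation, 37 C, 5% CO2, of luciferase-reporter P. falciparum-infected RBCs (2% hematocrit, 0.05% parasitemia final) with test compounds; endpoint luminescence.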
NS1 inh = influenza NS1 inhibition. Potency, µM (top dose mostly 46.1 µM), for inactives: at the highest dose activity, positive = more growth. 270,000 tested, 0.4% active. AID 2326; calls by dose curve; further: potency means the concentration at half of the fitted maximal effect; actives are rising curves; nearly all actives have a fitted effect of over 50% in size
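S. cerevisiae expressing influenza A NS1, grown in glucose, washed, then diluted 1:100 into pH 6.0 -URA galactose medium with 23 nl compound. Growth recovery read as OD600; NS1-free strain serves as control.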
CHX counter = counter-screen hit for Shiga toxin inhibitors, cycloheximide. cell reporter, cycloheximide protein synthesis inhibition counterscreen. max response, %. 300,000 tested, 12% active. AID 2314; in the data active means max response mostly above about 13%, no sharp cut-off; inactive means mostly below about 14%; further: read at 38.3 µM for the half of the compounds with a filed dose; 0% is about no effect
* hit, by the source's call; i = inactive; ? = inconclusive; / = no result shown; + = active, no number; [ ] = another dose, or the depositor's remark. Unless noted, the call rests on the fitted dose curve; in most records, active means well fitted inhibition curve with a large enough effect; inconclusive means small, poorly fitted or top-dose-only effect, or another doubt; inactive means no such curve, though single readings can be large or run the other way.

SMILES	Pf growth 48h	Shiga toxin inh	Pf growth 96h	NS1 inh	CHX counter
COc1cccc(NC(=O)CSc2nc3c(sc4ccccc43)c(=O)n2CCCN2CCCC2)c1	10µM*	39*	20%	25%	16*
CCN(CCCNC(=O)CN1C(=O)COc2ccc(S(=O)(=O)N3CCC(C)CC3)cc21)Cc1ccccc1	0%	-11	?	-2%	-7
CCn1c(SCc2ccccc2Cl)nc2ccccc21	33%	26	121%	-73%	35*
CCc1nc(N2CCN(C(=O)c3ccccc3)CC2)c(C#N)c2c1COC(C)(C)C2	9.3µM*	-20	?	-15%	-6
CN1CCN(c2ccc(C(=O)NC3CCCCC3)cc2[N+](=O)[O-])CC1	-1%	5	18%	3%	10
COc1ccc(/C=N/N=C2/CC(C)(C)Cc3n[nH]c(=O)cc32)cc1	-19%	36*	i	/	19
COC(=O)CCCC(=O)N1CCCC(C(=O)c2ccc(-c3ccccc3)cc2)C1 (stereo unspecified)	-18%	3	-10%	-30%	1
CCn1c(CSc2nc3ccccc3n2C)nc2ccccc21	?	-5	-42%	-81%	5
Cc1cccc(NC(=S)NC2CC3CCCC(C2)N3Cc2cccs2)c1C (stereo unspecified)	?	-14	5.9µM*	-9%	-1
CC(C)(C)N1C(=O)[C@H]2[C@@H](c3ccc(Br)cc3)N3C(=O)N(c4cccc(F)c4)C(=O)[C@@]3(Cc3ccccc3)[C@H]2C1=O	5.2µM*	/	4.7µM*	/	/
O=C(CN1CCN(S(=O)(=O)c2ccc(F)cc2)CC1)N1CCOCC1	78%	8	18%	0%	-4
CC(=O)c1ccc(NC(=O)C2CCCN(c3ncnc4c3nc3n4CCCCC3)C2)cc1 (stereo unspecified)	?	-4	6.6µM*	-2%	7
CCN(CC)S(=O)(=O)c1cccc(N=NC2=C(O)CCCC2=O)c1	?	-14	?	7%	-2
Cc1nc(NC(=O)CSc2nccn2C)sc1C(=O)N(C)C	59%	43*	0%	3%	21*
Cc1nc2ccc(N=NC3=C(O)CCCC3=O)cc2s1	15%	72*	27%	-14%	50*
CC1CN=C(Nc2ccc(F)c(Cl)c2)S1 (stereo unspecified)	-3%	77*	-7%	-1%	15
O=C(COc1ccc2c(-c3ccccc3)cc(=O)oc2c1)NCCCN1CCOCC1	-23%	23	?	7%	12*
Cc1cc(C)cc(NC(=O)C2CC3CCC2C3)c1 (stereo unspecified)	3%	-5	?	-10%	1
Cc1ccc(NC(=O)CSc2nnc(-c3ccco3)c(-c3ccco3)n2)cc1	-12%	1	?	-5%	15
O=C(CSc1nc2nc3c(cc2c(=O)n1-c1ccccc1)CCCC3)Nc1cccc2ccccc12	5.9µM*	14	5.9µM*	24%	-6
Cn1ccnc1SCC(=O)Nc1ccc(Br)cc1C(F)(F)F	29%	117*	?	-5%	22*
O=C(Cc1ccc2c(c1)OCCO2)Nc1cc(Cl)ccc1N1CCOCC1	12µM*	/	?	/	/
Cc1cc(-c2ccccc2)n2ncc(C#N)c2n1	/	-23	-1%	-12%	-6
O=C(N=Nc1c(O)n(Cc2ccccc2)c2ccccc12)c1ccncc1	12µM*	24	13µM*	-1%	2
COc1ccc2c(c1)-c1ccccc1S(=O)(=O)N2C(C)=O	-12%	-17	12µM*	-86%	-3
SMILES	Pf growth 48h	Shiga toxin inh	Pf growth 96h	NS1 inh	CHX counter
CN(C)c1nc(N2CCN(c3ccc(F)cc3)CC2)c(C#N)c(=O)o1	?	-7	26%	13%	1
CCOC(=O)N1CCN(C(=O)COc2cccc3c2CCN(Cc2ccccc2F)C3=O)CC1	?	-5	?	-3%	-2
CCN(CC)S(=O)(=O)c1cccc(-c2nnc(SCCCC(=O)c3ccccc3)o2)c1	?	17	?	-36%	11
Cc1cccc(NC(=O)COC(=O)c2cc(C)n(C3CC3)c2C)c1	9.3µM*	/	?	/	/
COc1cccc(C2N(c3ccccc3)CCN2c2ccccc2)c1OC	?	35	9%	-3%	19
C=CCNC(=O)c1ccccc1NS(=O)(=O)c1ccc(SC)cc1	-9%	-7	/	-10%	-3
CCN(CC)Cc1c[nH]c2c(C(=O)OC)cccc12	0%	20	2.6µM*	0%	20
Cc1ccc(OCCCC(=O)NNC(=O)c2ccncc2)cc1	5%	/	57%	/	/
CCOc1ccc2[nH]c(=O)c(C(c3nnnn3C3CCCCC3)N3CCN(CC)CC3)cc2c1 (stereo unspecified)	?	13	-18%[5.75 µM]	-5%	-8
O=C1NC2(CCCCCC2)C(=O)N1Cc1cccc([N+](=O)[O-])c1	4%[0.00184 µM]	-7	-15%	-4%	1
Cc1ccc(CN(Cc2ccco2)S(=O)(=O)c2ccc(S(=O)(=O)NCC3CCCO3)cc2)cc1 (stereo unspecified)	25%	4	50%	14%	6
Cc1ccc(CSc2ncnc3ccccc23)cc1	-5%	34	31%	-7%	21*
O=C(NCC1CCOCC1)c1ccc(OC2CCN(Cc3ccccn3)CC2)cc1	-6%	-3	-5%	6%	1
CCCCc1cc(=O)oc2cc(C)c(CN3CCCC3)c(O)c12	4.1µM*	17	105%	-3%	-2
CCOC(=O)C1=C(C)NC(=O)NC1C (stereo unspecified)	7%	13	13%	8%	-1
CCOC(=O)C1=C(c2ccccc2)N=c2s/c(=C\c3cccc(O)c3)c(=O)n2C1c1cccs1 (stereo unspecified)	4%	-8	?	-47%	-1
O=C(Nc1ccc2c(c1)OCCO2)c1ccc(Cl)c([N+](=O)[O-])c1	36%	+	34%	2%	56*
CC1CC=CC2C1C(=O)N(Cc1ccccc1)C2c1ccc(F)c(Br)c1 (stereo unspecified)	/	32*	/	/	16
CSC(=S)N/N=C/c1ccccc1	?	27*	?	/	25*
C=CCn1c(SC)nnc1C1COc2ccccc2O1 (stereo unspecified)	0%	5	?	2%	-1
O=C(CN1CCN(S(=O)(=O)c2cccc(Cl)c2)CC1)NCC1(N2CCOCC2)CCCCC1	10µM*	/	?	/	/
CN1CCc2c(sc3nc(SCC(=O)NCc4ccco4)n(-c4ccccc4)c(=O)c23)C1	9.3µM*	48*	0.93µM*	15%	39*
CN1C(=O)/C(=C/C=C2/CCCN2C)N(C)C1=S	38%	9	1.5µM*	2%	16
CCN1c2ccccc2NC2C1C(C(C)=O)C(=O)N2c1ccc(Cl)cc1 (stereo unspecified)	13µM*	-9	-102%	0%	-1
Cc1cccc(NC(=S)N2CCN(S(=O)(=O)c3ccccc3)CC2)c1	?	-6	-1%	9%	-1

Bioassay records (PubChem)
